Data taken from PubChem BioAssay AID1159580 (chemical genetic matrix, 2015).
Several values for one entry are separate records, joined by “and”; a condition that tells them apart may be missing. Equal values may be shown once. The whole screen tested about 5,500 compounds, of which about 2,000 (36%) were called active. Inconclusive results (about 18%) are left out. No stated cut-off is given here; in the data, active means normalized growth mostly below about 0.91 (no sharp cut-off); inconclusive means no clear call, values can overlap the other calls; inactive means mostly above about 0.92. The list shows a part of the results.

Test: chemical genetic growth profiling, strain panel (AID 1159580);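 further: tested at 20 µM; growth read once vehicle control cultures reached saturation at 30 °C; 1 = growth at the plate median or of vehicle wells; lower values mean less growth of the strain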
Details: S. cerevisiae deletion strains, growth OD

Measured: normalized growth

CN/C(=C\[N+](=O)[O-])NCCSCc1ccc(CN(C)C)o1
inactive: locus YAL021C, strain ccr4, hits give low values 0.979 | locus YAL026C, strain drs2, hits give low values 0.99 | locus YAL030W, strain snc1, hits give low values 1 | locus YAL040C, strain CLN3, hits give low values 1 | locus YBL061C, strain skt5, hits give low values 0.974 | locus YBR009C, strain hhf1, hits give low values 0.998 | locus YBR021W, strain FUR4, hits give low values 1.04 | locus YBR023C, strain chs3, hits give low values 0.989 | locus YBR171W, strain sec66, hits give low values 0.989 | locus YBR229C, strain ROT2, hits give low values 1.02 | locus YBR231C, strain swc5, hits give low values 0.977 | locus YBR279W, strain paf1, hits give low values 0.991 | locus YCL011C, strain gbp2, hits give low values 0.984 | locus YCL016C, strain dcc1, hits give low values 0.986 | locus YCL029C, strain bik1, hits give low values 1 | locus YCL061C, strain MRC1 (second series), hits give low values 1.01 | locus YCL069W, strain vba3, hits give low values 0.973 | locus YCR088W, strain abp1, hits give low values 0.976 | locus YDL005C, strain med2, hits give low values 0.977 | locus YDL035C, strain GPR1, hits give low values 1.04 | locus YDL040C, strain nat1, hits give low values 0.99 | locus YDL074C, strain BRE1, hits give low values 1.07 | locus YDL101C, strain DUN1, hits give low values 1.03 | locus YDL134C, strain PPH21, hits give low values 1.03 | locus YDL185W, strain tfp1, hits give low values 0.987 | locus YDL192W, strain arf1, hits give low values 0.989 | locus YDR001C, strain nth1, hits give low values 0.982 | locus YDR069C, strain doa4, hits give low values 0.97 | locus YDR101C, strain arx1, hits give low values 1.01 | locus YDR137W, strain rgp1, hits give low values 0.975 | locus YDR150W, strain NUM1, hits give low values 1.02 | locus YDR159W, strain sac3, hits give low values 0.94 | locus YDR162C, strain NBP2, hits give low values 1.02 | locus YDR195W, strain ref2 0.943 | locus YDR297W, strain sur2, hits give low values 0.972 | locus YDR318W, strain mcm21, hits give low values 0.991 | locus YDR334W, strain swr1, hits give low values 0.977 | locus YDR335W, strain msn5, hits give low values 0.998 | locus YDR363W, strain ESC2, hits give low values 1 | locus YDR388W, hits give low values 0.995 | locus YDR392W, strain spt3, hits give low values 0.993 | locus YDR502C, strain sam2, hits give low values 0.997 | locus YEL003W, strain gim4, hits give low values 0.992 | locus YEL037C, strain rad23, hits give low values 0.986 | locus YEL061C, strain CIN8 (second series), hits give low values 0.977 | locus YEL061C, strain CIN8, hits give low values 1.01 | locus YER002W, strain NOP16, hits give low values 0.988 | locus YER015W, strain faa2, hits give low values 0.995 | locus YER016W, strain bim1, hits give low values 0.973 | locus YER110C, hits give low values 1 | locus YER111C, strain swi4, hits give low values 0.992 | locus YER155C, strain BEM2 (second series), hits give low values 0.973 | locus YER155C, strain BEM2, hits give low values 1.01 | locus YER167W, strain BCK2, hits give low values 1.02 | locus YFR010W, strain ubp6, hits give low values 0.99 | locus YGL078C, strain dbp3, hits give low values 0.986 | locus YGL086W, strain mad1, hits give low values 0.999 | locus YGL167C, strain pmr1, hits give low values 0.987 | locus YGL173C, strain kem1, hits give low values 0.989 | locus YGL227W, strain vid30, hits give low values 0.978 | locus YGL240W, strain doc1, hits give low values 0.996 | locus YGL248W, strain PDE1, hits give low values 1.04 | locus YGL253W, strain hxk2, hits give low values 0.993 | locus YGR078C, strain PAC10, hits give low values 0.997 | locus YGR135W, strain pre9, hits give low values 0.98 | locus YGR252W, strain gcn5, hits give low values 0.984 | locus YHR013C, strain ard1, hits give low values 0.952 | locus YHR027C, strain rpn1, hits give low values 1.01 | locus YHR030C, strain SLT2, hits give low values 1.02 and 0.986 | locus YHR079C, strain IRE1 (second series), hits give low values 0.982 | locus YHR079C, strain IRE1, hits give low values 0.999 | locus YHR094C, strain hxt1, hits give low values 0.983 | locus YHR129C, strain ARP1, hits give low values 1.02 | locus YHR142W, strain chs7, hits give low values 0.99 | locus YHR200W, strain rpn10, hits give low values 0.984 | locus YIL066C, strain RNR3, hits give low values 1.04 | locus YIL073C, strain SPO22, hits give low values 0.98 | locus YIL125W, strain kgd1, hits give low values 0.984 | locus YIR030C, strain dcg1, hits give low values 0.988 | locus YJL092W, strain hpr5, hits give low values 0.979 | locus YJL095W, strain BCK1 (second series), hits give low values 0.995 | locus YJL095W, strain BCK1, hits give low values 1.05 and 0.995 | locus YJL115W, strain asf1, hits give low values 0.986 | locus YJL129C, strain trk1, hits give low values 0.957 | locus YJL134W, strain LCB3, hits give low values 1.01 | locus YJL154C, strain vps35, hits give low values 0.973 | locus YJL164C, strain tpk1, hits give low values 0.996 | locus YJL166W, strain qcr8, hits give low values 0.985 | locus YJL168C, strain set2, hits give low values 0.988 | locus YJL187C, strain SWE1 (second series), hits give low values 1.04 | locus YJL187C, strain SWE1, hits give low values 0.977 | locus YJR043C, strain POL32, hits give low values 1.05 | locus YJR066W, strain TOR1, hits give low values 0.944 | locus YJR075W, strain HOC1, hits give low values 0.996
